Records with an inconclusive call do not appear. Values without a mark were called inactive. Calls of active or inactive are those of the source. Calls come from the whole dose curve; as a rule, active = well fitted inhibition curve with a large enough effect; inconclusive = small, poorly fitted or top-dose-only effect; inactive = no such curve, though single readings can be large or run the other way.
Target: N-terminal Xaa-Pro-Lys N-methyltransferase 1 (Homo sapiens) (UniProt Q9BV86)
Test: qHTS Assay for Inhibitors of N-terminal methyltransferase 1 (NTMT1): ThioGlo3 Assay Confirmatory Screen, Round 1.
Conditions: NTMT1 SAHH-coupled ThioGlo3 fluorescence, 30 min; series mostly up to 56.8 µM
In short: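 Human NTMT1 at 125 nM was preincubated 1 min at room temperature with compounds at various concentrations or 1 uM RCC1-6 control. Substrate mix (100 uM SAM, 10 uM SAHH, 15 uM ThioGlo3) was added, and fluorescence (Ex 340/Em 450 nm) was read at start and after 30 min, normalized to background.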
Note: nearly all actives have a fitted effect of over 80% in size.
Potency is the fitted concentration of half-maximal effect.
Throughout, for activity change, negative = inhibition: 0% is about no effect.

N-terminal Xaa-Pro-Lys N-methyltransferase 1 (Homo sapiens), sequence (Q9BV86 whole entry, looked up): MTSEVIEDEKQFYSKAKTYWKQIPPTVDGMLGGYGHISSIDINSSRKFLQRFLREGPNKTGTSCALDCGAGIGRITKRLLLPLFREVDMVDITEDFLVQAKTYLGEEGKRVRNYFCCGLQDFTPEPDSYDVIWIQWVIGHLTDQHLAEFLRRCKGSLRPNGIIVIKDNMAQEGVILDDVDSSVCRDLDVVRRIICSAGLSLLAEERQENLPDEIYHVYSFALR

| SMILES | Potency | activity change, negative = inhibition |
| --- | --- | --- |
| COc1cc2c(NC3CCN(C)CC3)nc(N3CCCN(C)CC3)nc2cc1OCCCCCCN(C)C | 24.1 µM (active) | – |
| COc1cc2c(NC3CCN(C)CC3)nc(N3CCCCC3)nc2cc1OCCCN(C)C | inactive | – |
| Nc1ncnc2c1ncn2[C@H]1O[C@H](CO)[C@@H](O)[C@@H]1O | inactive | – |
| CNc1ncnc2c1ncn2[C@H]1C[C@H](O)[C@@H](CO)O1 | inactive | – |
| COc1cc2c(NC3CCN(C4CCCCC4)CC3)nc(N3CCCN(C(C)C)CC3)nc2cc1OCCCN1CCCCC1 | 24.1 µM (active) | – |
| CNc1ncnc2c1ncn2[C@@H]1O[C@H](CO)[C@@H](O)[C@H]1O | inactive | – |
| COC(=O)c1ccc2c(c1)nc(NC(=O)c1ccccc1)n2CCCc1ccccc1 | inactive | – |
| COc1cc2c(NC3CCN(C)CC3)nc(N3CCCN(C)CC3)nc2cc1O | 24.1 µM (active) | – |
| C/C(=C\CNc1ncnc2c1ncn2[C@@H]1O[C@@H](CO)[C@@H](O)[C@H]1O)CO | inactive | – |
| Nc1ccnc2c1ncn2[C@@H]1O[C@H](CO)[C@@H](O)[C@H]1O | 2.71 µM (active) | – |
| Nc1nc(Nc2ccccc2)nc2c1ncn2[C@@H]1O[C@H](CO)C(O)[C@H]1O (stereo partly specified) | 24.1 µM (active) | – |
| COc1cc2nc(N3CCCN(C)CC3)nc(NC3CCN(C)C3)c2cc1OC (stereo unspecified) | 24.1 µM (active) | – |
| COc1cc2c(NC3CCN(C4CCCCC4)CC3)nc(N3CCCCCC3)nc2cc1OCCOCCN(C)C | 24.1 µM (active) | – |
| OC[C@H]1O[C@H](n2cnc3c(NC4CCCC4)nc(Cl)nc32)[C@@H](O)[C@@H]1O | inactive | – |
| Nc1ncnc2c1ncn2[C@@H]1O[C@H](COP(=O)(O)OP(=O)(O)OP(=O)(O)OP(=O)(O)OC[C@@H]2O[C@H](n3cnc4c(N)ncnc43)[C@@H](O)[C@H]2O)[C@@H](O)[C@H]1O | inactive | – |
| CCC(CC)n1ccc2c(C(=O)NCc3c(C)cc(C)[nH]c3=O)cc(C#N)cc21 | 15.2 µM (active) | – |
| CSc1nc(N)c2ncn([C@@H]3O[C@H](COP(=O)(O)OP(=O)(O)OP(=O)(O)O)[C@@H](O)[C@H]3O)c2n1 | inactive | – |
| COCCCCOc1cc2nc(N3CCCN(C)CC3)nc(NC3CCN(C)CC3)c2cc1OC | 24.1 µM (active) | – |

| SMILES | Potency | activity change, negative = inhibition |
| --- | --- | --- |
| Nc1nc(=S)c2ncn([C@H]3O[C@@H](CO)[C@@H](O)[C@@H]3O)c2[nH]1 | 13 µM (active) | – |
| COc1cc2c(NC3CCN(C(C)C)CC3)nc(N3CCCN(C(C)C)CC3)nc2cc1OCCOCCN(C)C | 24.1 µM (active) | – |
| Nc1ncnc2c1[nH]c(=S)n2C1OC(CO)C(O)C1O (stereo unspecified) | 17.1 µM (active) | – |
| CNC(=O)[C@H]1O[C@H](n2cnc3c(NCc4cccc(I)c4)ncnc32)[C@@H](O)[C@@H]1O | inactive | – |
| CNc1nc2c(N)ncnc2n1[C@@H]1O[C@@H]2COP(=O)(O)O[C@H]2[C@H]1O | inactive | – |
| Nc1ncnc2c1nc(Br)n2C1OC(CO)C(O)C1O (stereo unspecified) | inactive | – |
| C=CCNc1nc(NC2CCN(C)CC2)c2cc(OC)c(OC)cc2n1 | 27.1 µM (active) | – |
| O=c1[nH]cnc2c1ncn2[C@@H]1O[C@H](CO)[C@@H](O)[C@H]1O | inactive | – |
| Nc1ncnc2c1ncn2[C@@H]1O[C@H](CO)[C@@H](O)[C@H]1O | 1.08 µM (active) | – |
| Cn1cnc2c(ncn2[C@@H]2O[C@H](CO)[C@@H](O)[C@H]2O)c1=N | inactive | – |
| COc1cc2nc(N3CCN(C)CC3)nc(NC3CCCC3)c2cc1OC | 24.1 µM (active) | – |
| Nc1nc2c([nH]c(=O)n2[C@@H]2O[C@H](CO)[C@@H](O)[C@H]2O)c(=O)[nH]1 | – | 16.6% [at 6.3 µM] |
| CCN1CCCN(c2nc(NC3CCN(C(C)C)CC3)c3cc(OC)c(OCCCN4CCCC4)cc3n2)CC1 | 24.1 µM (active) | – |
| OC[C@@H]1O[C@@H](n2cnc3c(NCc4ccco4)ncnc32)[C@H](O)[C@H]1O | 24.1 µM (active) | – |
| CCN(CC)c1nc(NC2CCN(C)CC2)c2cc(OC)c(OC)cc2n1 | 27.1 µM (active) | – |
| COc1cc2nc(N3CCCCC3)nc(NC3CC3)c2cc1OC | 24.1 µM (active) | – |
| Nc1ncnc2c1[nH]c(=O)n2C1CC(O)C(CO)O1 (stereo unspecified) | inactive | – |
| [N-]=[N+]=Nc1nc2c(N)ncnc2n1C1OC(CO)C(O)C1O (stereo unspecified) | 21.5 µM (active) | – |
